Laboratory results as given in PMC4552634, “A New Set of Chemical Starting Points with Plasmodium falciparum Transmission-Blocking Potential for Antimalarial Drug Discovery” (PLoS ONE, 2015).
In all, about 13,000 compounds went through this assay and about 3,200 (25%) showed an effect of 50% or more. The list shows a part of the results.

These molecules were tested on P. falciparum stage V gametocytes. Conditions: 48 h, 5 µM; inhibitor.
Parameters: BacTiter-Glo ATP luminescence viability of purified stage V gametocytes in 384-well plates, per cent inhibition versus DMSO
`COc1cc(F)c2nccc([C@@H](O)CN3CCC(NCc4ccc5c(n4)NC(=O)CS5)CC3)c2c1` [TCMDC-141566] was tested, and the “% Inhibition” value was 6.174%.
For `COc1ccc(C2C(C(=O)Nc3ccc4c(c3)OCO4)c3cc(OC)c(OC)cc3C(=O)N2C)cc1` (stereo not shown) [TCMDC-123593], the “% Inhibition” value was 37.81%.
For `CS(=O)(=O)Nc1cccc(-c2cnc3[nH]cc(-c4cccc(CN)c4)c3c2)c1` [TCMDC-136219], the “% Inhibition” value was 26.05%.
`O=C(CCC1CCCC1)N(Cc1ccc(-c2ccc(CNCCc3ccccc3)cc2)cc1)C1CCCNC1` (stereo not drawn) [TCMDC-141444] was tested, and the “% Inhibition” value was 116.1%.
`COc1ccc2nccc([C@@H](O)CN3CCC(NC(=O)/C=C/c4ccc5ccccc5n4)CC3)c2c1` [TCMDC-141104] was tested, and the “% Inhibition” value was 76.48%.
For `Cc1cc(NC(=O)CCN2CCN(c3cccc(Cl)c3Cl)CC2)ccc1N1CCN(C(C)C)CC1` [TCMDC-136695], the “% Inhibition” value was 39.36%.
For `COc1ccccc1CN1CCC(NC(=O)c2ccc(-c3cccc(Cl)c3)s2)CC1` [TCMDC-134356], the “% Inhibition” value was -14.44%.
In the case of `O=C(NC1CCC(CN2CCC(c3c[nH]c4ccccc34)CC2)CC1)[C@H]1Cc2ccccc2CN1` (stereo partly shown) [TCMDC-140311], the “% Inhibition” value is reported as 105%.
In the case of `CC(C)(C)c1ccc(NC(=O)c2cccc(CN3CCN(Cc4cccc(O)c4)CC3)c2)cc1` [TCMDC-136604], the “% Inhibition” value is reported as -36.18%.
With `N#Cc1ccc2c(c1)CN(C1CCC(NC(=O)/C=C/c3cc(C(F)(F)F)cc(C(F)(F)F)c3)CC1)CCC2` (stereo not shown) [TCMDC-133502] the “% Inhibition” value was -43.57%.
`CCN(CC)CCN(Cc1ccc(-c2ccc(C(F)(F)F)cc2)cc1)C(=O)Cn1c(SCc2ccc(F)cc2)cc(=O)c2ccccc21` [TCMDC-140791] was tested, and the “% Inhibition” value was 99.53%.
With `O=C(Nc1ccc(Cl)cc1)Nc1ccc2nonc2c1` [TCMDC-124586] the “% Inhibition” value was -84.09%.
For `COc1ccc(NC(=O)[C@H](CC(C)C)Nc2cc(C)nc(NCc3ccccc3C)n2)cc1` [TCMDC-134909], the “% Inhibition” value was -97.01%.
`CC(C)NCc1ccc(-c2ccc(NC(=O)c3ccc(C#N)cc3)cc2)cc1` [TCMDC-132589] was tested, and the “% Inhibition” value was 83.96%.
For `CCc1c(CCNCCCC(C)CCNCCc2ccc(OC)c(OC)c2CC)ccc(OC)c1OC` (stereo not drawn) [TCMDC-132065], the “% Inhibition” value was 107.6%.
With `CC[C@H](N=C(Nc1ccc(-c2ccccc2)cc1)Nc1ccc(C#N)cc1O)c1ccccc1` [TCMDC-140209] the “% Inhibition” value was -62.75%.
With `N#Cc1ccc(N(CCNS(=O)(=O)c2cc(Br)c(Cl)s2)Cc2ccccc2C(F)(F)F)cc1C(F)(F)F` [TCMDC-135822] the “% Inhibition” value was 50.22%.
`CC(C)c1cn2c3c(cc(C(=O)N[C@@H](Cc4ccccc4)[C@H](O)CNC4CCOCC4)cc13)N(C)S(=O)(=O)CC2` [TCMDC-135535] was tested, and the “% Inhibition” value was 2.441%.
In the case of `Cc1cccc2[nH]c(-c3ccc(-c4cccc(NC(=O)C(C)CN(C)C)c4)cc3)nc12` (stereo not shown) [TCMDC-137103], the “% Inhibition” value is reported as -53.92%.
In the case of `CCN(CC)CCCNc1ncc2c(-c3ccc(NC(=O)Nc4cc(C(F)(F)F)ccc4F)c(F)c3)nn(C)c2n1` [TCMDC-141609], the “% Inhibition” value is reported as 106.5%.
For `CN(Cc1c(Cl)cnn1C)S(=O)(=O)c1ccc2ccccc2c1` [TCMDC-124903], the “% Inhibition” value was 3.551%.
In the case of `O=C(Nc1ccc(N2CCN(Cc3cccc(F)c3)CC2)cc1)c1cccs1` [TCMDC-134999], the “% Inhibition” value is reported as -0.3438%.
In the case of `NC1CCCN(Cc2cccc(-c3ccc(-c4nc5ccc(C(F)(F)F)cc5[nH]4)cc3)c2)C1` (stereo not drawn) [TCMDC-133839], the “% Inhibition” value is reported as 50.43%.
`Cn1c(NC(=O)c2ccc(CNC(=O)c3ccc(O)c(-c4ccc(Cl)c(Cl)c4)c3)cc2)nc2ccccc21` [TCMDC-140881] was tested, and the “% Inhibition” value was -6.168%.
In the case of `CCCCOc1ccc(N2C(N)=NC(N)=NC2(C)C)cc1` [TCMDC-124279], the “% Inhibition” value is reported as -11.62%.
For `O=S(=O)(Nc1cccc(CCN2CCCCC2CCN2CCCC2)c1)c1ccc(Oc2ccccc2)cc1` (stereo not shown) [TCMDC-134094], the “% Inhibition” value was 61.85%.
`C=C[C@H]1CN(CCCCCCC)CC[C@H]1CC(=O)Nc1cnnc2ccc(OC)cc12` [TCMDC-139791] was tested, and the “% Inhibition” value was 45.94%.
`CCOc1cccc(C(=O)Nc2nonc2-c2ccc(OC)c(OC)c2)c1` [TCMDC-125179] was tested, and the “% Inhibition” value was 47.83%.
In the case of `O=c1ccc(-c2nc3cc(Cl)c(Cl)cc3n2Cc2ccc(Cl)cc2Cl)c[nH]1` [TCMDC-124041], the “% Inhibition” value is reported as 6.921%.
With `COc1ccc(Nc2ccnc3cc(-c4ccccn4)ccc23)cc1OC` [TCMDC-138207] the “% Inhibition” value was -27.22%.
For `CCCCOc1cc(C)nc2ccc(NC(=O)COCC(=O)Nc3ccc4nc(C)cc(OCCCC)c4c3)cc12` [TCMDC-140149], the “% Inhibition” value was -34.05%.
In the case of `CN(C)CCOc1cc(NC(=O)Nc2ccc(-c3ccccc3)cc2Cl)ccc1I` [TCMDC-139140], the “% Inhibition” value is reported as -41.53%.
`O=C(NC1CCN(CCC(NC(=O)c2ccccc2)c2ccc(Cl)c(Cl)c2)CC1)c1ccc(Cl)cc1` (stereo not shown) [TCMDC-141712] was tested, and the “% Inhibition” value was -1.186%.
`O=C(/C=C/c1ccc(C(F)(F)F)cc1)NCCCCCN1CCN(C(=O)Nc2ccc(Cl)c(Cl)c2)CC1` [TCMDC-136094] was tested, and the “% Inhibition” value was -8.361%.
`COc1ccc(-c2ccc(NC(=O)c3ccc(Cl)cc3)cc2)cc1CN(C)CCN(C)C` [TCMDC-132511] was tested, and the “% Inhibition” value was 46.96%.
With `CNCc1ccc(-c2cccc(CNCc3ccc(-c4ccccc4)cc3)c2)c(C(=O)OC)c1` [TCMDC-139615] the “% Inhibition” value was 117.6%.
In the case of `c1ccc(Oc2ccc(Nc3ccnc4cc(-c5csc(CN6CCCCC6)n5)ccc34)cc2)nc1` [TCMDC-138428], the “% Inhibition” value is reported as -35.56%.
For `COc1ccc(-c2ccc(NC(=O)c3cccc(F)c3)cc2)cc1CNC(C)C` [TCMDC-132529], the “% Inhibition” value was -9.819%.
With `O=C(Nc1ccc(CN2CCOCC2)cc1)c1ccc(-c2ccc(Cl)cc2)o1` [TCMDC-124455] the “% Inhibition” value was 70.13%.
`COc1ccc2nccc([C@@H](O)CN3CCC(NCc4nc5c(F)cccc5[nH]4)CC3)c2c1` [TCMDC-140760] was tested, and the “% Inhibition” value was 20.74%.
With `CC(C)N1CCN(C(CN2CCN(CCCOc3ccc4ccccc4c3)CC2)c2ccc(F)cc2)CC1` (stereo not shown) [TCMDC-135495] the “% Inhibition” value was 83.07%.
For `Cc1cccc(-c2nn(-c3ccccc3)cc2C(=O)Nc2nnc(C)o2)c1` [TCMDC-125039], the “% Inhibition” value was -1.826%.
For `O=[N+]([O-])c1ccc(NC(=NC2CCCc3ccccc32)Nc2ccccc2Br)c(O)c1` (stereo not shown) [TCMDC-139983], the “% Inhibition” value was -2.666%.
